Assay in all cases: NCI-60 one-dose screen, 48 h (100 = growth as untreated, 0 = no growth, -100 = all killed)
Common to all, as to conditions: 10 µM unless noted

The test system of experiment [1] is SR leukemia.
Experiment [2] relates to RPMI-8226 leukemia.
Experiment [3] relates to OVCAR-8 ovarian.
Experiment [4] concerns OVCAR-5 ovarian.
Experiment [5] deals with OVCAR-4 ovarian.
Experiment [6] deals with SK-OV-3 ovarian.
For experiment [7], the system named is IGROV1 ovarian.
Experiment [8] concerns OVCAR-3 ovarian.
In experiment [9] the test system is HS 578T breast.
In experiment [10] the test system is NCI/ADR-RES ovarian.
Experiment [11] has as its system T-47D breast.
Experiment [12] has as its system BT-549 breast.
Experiment [13] deals with SW-620 colon.
Experiment [14] relates to MCF7 breast.
The subject of experiment [15] is HCT-116 colon.
Experiment [16] relates to HCC-2998 colon.
The test system of experiment [17] is KM12 colon.
For experiment [18], the system named is MDA-MB-468 breast.
The subject of experiment [19] is MDA-MB-435 melanoma.

This is part of a sample that, as a whole, favours compounds with a hit. Of some 83,000 tested, about 20% had one in any assay.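 How to read the values: 0–100, growth inhibition (40 = 60% inhibited); 0, no net growth; -100 to 0, cell death (-40 = 40% of starting cells died; -100 = all dead).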 Values without a mark were called inactive. Active and inactive are the calls of the source. The calls were made as follows: active = growth percent below 10; inactive = the rest.

For `O=C(N=Nc1c(O)[nH]c2ccc([N+](=O)[O-])cc12)c1ccc2nc(-c3ccccc3)[nH]c2c1`, the growth is 30.9% in experiment [1]; 110% in experiment [2]; 65.1% in [3]; 107% in [4]; 45.8% in experiment [5]; 96.9% in [6]. In addition, the growth in experiment [7] is 76.9%; in experiment [8] it was -13.2% (active); in [9], 62.6%; in [10], 103%; in experiment [11], 12.5%; in experiment [12] it was 53.4%. In addition, the growth in experiment [13] is 83.8%; in [14], 18.7%; in [15] it was 10.7%; in [16], 27.4%; in [17] it was 99.5%; in experiment [18] it was 10.6%.

`O=C(/C=C/Nc1ccc2oc(=O)ccc2c1)c1cc2cc(Br)ccc2oc1=O`: the growth in experiment [1] is 99.2%; in experiment [2], 103%; in [3] it was 104%; in experiment [4], 108%; in experiment [5], 102%; in experiment [6], 99.8%. Further, the growth was 105% in [7]; 122% in experiment [8]; 92.6% in experiment [9]; 109% in experiment [10]; 94.4% in [11]; 87.9% in experiment [12]. The growth in [19] was 103%; in [13], 105%; in experiment [15], 101%; in experiment [16] it was 113%; in [17], 111%; in experiment [18], 98.9%.

Turning to `COc1c(F)ccc(C(=O)Nc2ccc3nc(NC(=O)C4CCCN(S(=O)(=O)c5ccc(C#N)cc5)C4)sc3c2)c1F` (configuration not stated), the growth in experiment [1] is 74.4%; in [2] it was 70.1%; in experiment [3], 111%; in [4] it was 103%; in experiment [5], 86.3%; in experiment [6], 103%. Besides, the growth in experiment [7] was 97.1%; in [8], 102%; in experiment [9] it was 79.1%; in [10], 96.1%; in experiment [11], 61.9%; in experiment [12], 75.8%. Further, the growth in [19] was 105%; in [13], 102%; in [15], 74%; in experiment [16], 119%; in experiment [17] it was 96.3%; in [18], 86.2%.

In the case of `COc1c(F)ccc(C(=O)Nc2ccc3nc(NC(=O)C4CCCN(S(=O)(=O)c5cccc(Cl)c5)C4)sc3c2)c1F` (configuration not stated), the growth in experiment [1] is 44.5%; in [2], 42.8%; in experiment [3] it was 98.8%; in experiment [4], 102%; in experiment [5] it was 83.1%; in experiment [6], 105%. For the same compound, the growth in experiment [7] was 81.6%; in [8] it was 105%; in experiment [9] it was 62.6%; in [10], 80.5%; in experiment [11] it was 53.1%; in experiment [12], 76%. Besides, the growth in experiment [13] is 98.6%; in experiment [15], 64.4%; in [16], 102%; in [17], 82.2%.

`COc1c(F)ccc(C(=O)Nc2ccc3nc(NC(=O)C4CCCN(S(=O)(=O)c5cccc(Br)c5)C4)sc3c2)c1F` (configuration not stated): the growth was 55.9% in experiment [1]; 51.7% in experiment [2]; 104% in [3]; 104% in experiment [4]; 73.6% in experiment [5]; 112% in experiment [6]. Besides, the growth in [7] was 86.8%; in [8], 106%; in experiment [9] it was 56.6%; in experiment [10], 85.3%; in experiment [11], 60.9%; in [12] it was 74.5%. Also, the growth is 90.7% in [19]; 94.5% in experiment [13]; 67.9% in [15]; 125% in experiment [16]; 78.7% in [17]; 98.1% in experiment [18].

Regarding `COc1cc(C2CC(c3ccc(S(=O)(=O)NCCNc4nc(Nc5ccc(F)cc5)nc(N(C)C)n4)cc3)=Nc3c(N)nc(N)nc3N2)cc(OC)c1OC` (configuration not stated), the growth in experiment [1] is 36.1%; in experiment [2], 24.8%; in experiment [3], 93.1%; in experiment [4], 98.4%; in experiment [5], 85.6%; in experiment [6] it was 110%. Further, the growth is 81.7% in [7]; 93.6% in experiment [8]; 76.5% in [9]; 95.6% in experiment [10]; 56.2% in [11]; 62.8% in experiment [12]. Moreover, the growth in experiment [13] is 96.3%; in experiment [14] it was 51.1%; in experiment [15] it was 82.6%; in experiment [16], 87.5%; in experiment [17], 95.5%; in [18], 0.318% (active).

`O=c1[nH]c(=O)c2c(-c3cc4ccccc4oc3=O)ccnc2[nH]1`: the growth is 71.8% in experiment [1]; 95% in [2]; 61.6% in [3]; 111% in [4]; 88.3% in experiment [5]; 71.2% in [6]. Further, the growth in experiment [7] is 79.4%; in experiment [8], 98.9%; in [9], 70.4%; in experiment [10], 86.9%; in experiment [11] it was 74.2%; in experiment [12], 70.2%. Moreover, the growth in experiment [19] is 101%; in [13], 98.9%; in experiment [15], 88.3%; in experiment [16], 98.8%; in experiment [17], 95.4%; in experiment [18], 57.9%.

As for `COc1cc(C2CC(c3cc(OC)c(OC)c(OC)c3)=NN2C(C)=O)ccc1OCc1ccccc1` (configuration not stated), the growth is 32.1% in [1]; 24.2% in experiment [2]; 46.7% in [3]; 59.8% in experiment [4]; 22.3% in experiment [5]; 71.3% in experiment [6]. For the same compound, the growth is 42.9% in experiment [7]; 41% in [8]; 41% in experiment [9]; 38.4% in experiment [10]; 2.7% (active) in [11]; 17.4% in experiment [12]. Also, the growth was 55.1% in experiment [13]; 17.1% in [14]; 24.3% in experiment [15]; 71.2% in [16]; 33.9% in [17]; 34.2% in [18].
